Measured values published in ChEMBL document CHEMBL1961873, “Compounds: GSK PKIS; Assays: Nanosyn kinase panel” (2012).

What was measured:
[1] = molecular target: T1, Mitogen-activated protein kinase 12 (Homo sapiens) (UniProt P53778); details: at 1 µM;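 note: values are averaged p38gamma kinase inhibition readings, compounds tested at 1 µM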
T1 sequence (whole entry): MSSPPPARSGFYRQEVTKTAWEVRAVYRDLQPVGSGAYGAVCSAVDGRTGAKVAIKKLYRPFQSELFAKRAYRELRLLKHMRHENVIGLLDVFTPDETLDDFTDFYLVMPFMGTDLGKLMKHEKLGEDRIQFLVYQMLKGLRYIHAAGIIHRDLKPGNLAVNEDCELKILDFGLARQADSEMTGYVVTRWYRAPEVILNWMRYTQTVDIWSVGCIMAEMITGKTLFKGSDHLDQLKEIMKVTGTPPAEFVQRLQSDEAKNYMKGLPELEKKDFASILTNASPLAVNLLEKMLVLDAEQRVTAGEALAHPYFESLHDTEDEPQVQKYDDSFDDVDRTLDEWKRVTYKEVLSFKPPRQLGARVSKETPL

[2] = molecular target: SRSF protein kinase 1 (Homo sapiens) (UniProt Q96SB4); details: at 0.1 µM
[3] = molecular target: SRSF protein kinase 1 (Homo sapiens) (UniProt Q96SB4); details: at 1 µM
[4] = molecular target: Phosphatidylinositol 4,5-bisphosphate 3-kinase catalytic subunit alpha isoform (Homo sapiens) (UniProt P42336); details: at 0.1 µM
[5] = molecular target: Phosphatidylinositol 4,5-bisphosphate 3-kinase catalytic subunit alpha isoform (Homo sapiens) (UniProt P42336); details: at 1 µM
[6] = molecular target: T2, Phosphatidylinositol 4,5-bisphosphate 3-kinase catalytic subunit delta isoform (Homo sapiens) (UniProt O00329); details: at 0.1 µM
T2 sequence (whole entry): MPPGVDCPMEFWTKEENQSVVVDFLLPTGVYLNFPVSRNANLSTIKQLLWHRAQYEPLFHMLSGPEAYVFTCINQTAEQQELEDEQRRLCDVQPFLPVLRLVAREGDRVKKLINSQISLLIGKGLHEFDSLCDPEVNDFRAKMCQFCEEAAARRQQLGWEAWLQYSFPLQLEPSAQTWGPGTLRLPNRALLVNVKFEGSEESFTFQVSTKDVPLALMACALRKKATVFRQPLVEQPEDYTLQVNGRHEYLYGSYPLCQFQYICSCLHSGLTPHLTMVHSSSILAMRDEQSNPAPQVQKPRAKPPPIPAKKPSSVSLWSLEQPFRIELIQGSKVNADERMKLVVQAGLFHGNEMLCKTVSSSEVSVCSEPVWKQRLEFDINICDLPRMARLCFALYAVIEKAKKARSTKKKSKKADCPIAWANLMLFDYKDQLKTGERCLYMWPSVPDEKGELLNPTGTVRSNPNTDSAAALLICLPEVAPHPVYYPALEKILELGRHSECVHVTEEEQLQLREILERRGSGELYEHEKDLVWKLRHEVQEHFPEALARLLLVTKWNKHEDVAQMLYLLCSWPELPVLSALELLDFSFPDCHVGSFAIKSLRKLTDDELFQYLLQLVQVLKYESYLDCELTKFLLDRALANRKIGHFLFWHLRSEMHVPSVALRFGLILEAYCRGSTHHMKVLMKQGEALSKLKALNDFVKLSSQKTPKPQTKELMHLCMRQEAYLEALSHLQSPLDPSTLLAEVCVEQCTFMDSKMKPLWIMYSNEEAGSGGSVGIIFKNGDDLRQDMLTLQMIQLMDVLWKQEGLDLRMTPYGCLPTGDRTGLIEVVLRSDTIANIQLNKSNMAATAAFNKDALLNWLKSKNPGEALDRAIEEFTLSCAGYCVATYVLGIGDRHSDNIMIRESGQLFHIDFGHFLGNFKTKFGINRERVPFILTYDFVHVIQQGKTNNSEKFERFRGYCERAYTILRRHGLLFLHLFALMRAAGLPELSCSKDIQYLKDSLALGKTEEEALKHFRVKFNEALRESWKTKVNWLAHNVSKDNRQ

[7] = molecular target: T2, Phosphatidylinositol 4,5-bisphosphate 3-kinase catalytic subunit delta isoform (Homo sapiens); details: at 1 µM
[8] = molecular target: Phosphatidylinositol 4-kinase beta (Homo sapiens) (UniProt Q9UBF8); details: at 0.1 µM
[9] = molecular target: Phosphatidylinositol 4-kinase beta (Homo sapiens) (UniProt Q9UBF8); details: at 1 µM
[10] = molecular target: Sphingosine kinase 1 (Homo sapiens) (UniProt Q9NYA1); details: at 0.1 µM
[11] = molecular target: Sphingosine kinase 1 (Homo sapiens) (UniProt Q9NYA1); details: at 1 µM
[12] = molecular target: T3, Sphingosine kinase 2 (Homo sapiens) (UniProt Q9NRA0); details: at 0.1 µM
T3 sequence (whole entry): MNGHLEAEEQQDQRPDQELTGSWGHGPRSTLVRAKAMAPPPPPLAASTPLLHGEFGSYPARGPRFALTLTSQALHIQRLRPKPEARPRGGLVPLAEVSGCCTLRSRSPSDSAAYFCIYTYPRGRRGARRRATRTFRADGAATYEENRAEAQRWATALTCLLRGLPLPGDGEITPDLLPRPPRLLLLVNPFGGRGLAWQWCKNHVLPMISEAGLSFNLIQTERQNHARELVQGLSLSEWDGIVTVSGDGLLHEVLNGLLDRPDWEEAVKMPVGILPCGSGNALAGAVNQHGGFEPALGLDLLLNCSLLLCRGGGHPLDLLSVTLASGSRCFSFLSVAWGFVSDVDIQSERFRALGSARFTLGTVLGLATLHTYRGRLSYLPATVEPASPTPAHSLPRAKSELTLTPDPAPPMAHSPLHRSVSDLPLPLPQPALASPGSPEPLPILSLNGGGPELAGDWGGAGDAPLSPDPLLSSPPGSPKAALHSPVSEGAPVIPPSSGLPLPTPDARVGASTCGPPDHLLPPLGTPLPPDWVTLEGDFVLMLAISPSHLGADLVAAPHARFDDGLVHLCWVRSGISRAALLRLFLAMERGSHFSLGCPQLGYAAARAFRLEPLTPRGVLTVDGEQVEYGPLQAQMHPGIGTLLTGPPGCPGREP

[13] = molecular target: T3, Sphingosine kinase 2 (Homo sapiens); details: at 1 µM
[14] = molecular target: Casein kinase II subunit alpha (Homo sapiens) (UniProt P68400); details: at 0.1 µM
[15] = molecular target: Casein kinase II subunit alpha (Homo sapiens) (UniProt P68400); details: at 1 µM
[16] = molecular target: T4, Inhibitor of nuclear factor kappa-B kinase subunit alpha (Homo sapiens) (UniProt O15111); details: at 0.1 µM
T4 sequence (whole entry): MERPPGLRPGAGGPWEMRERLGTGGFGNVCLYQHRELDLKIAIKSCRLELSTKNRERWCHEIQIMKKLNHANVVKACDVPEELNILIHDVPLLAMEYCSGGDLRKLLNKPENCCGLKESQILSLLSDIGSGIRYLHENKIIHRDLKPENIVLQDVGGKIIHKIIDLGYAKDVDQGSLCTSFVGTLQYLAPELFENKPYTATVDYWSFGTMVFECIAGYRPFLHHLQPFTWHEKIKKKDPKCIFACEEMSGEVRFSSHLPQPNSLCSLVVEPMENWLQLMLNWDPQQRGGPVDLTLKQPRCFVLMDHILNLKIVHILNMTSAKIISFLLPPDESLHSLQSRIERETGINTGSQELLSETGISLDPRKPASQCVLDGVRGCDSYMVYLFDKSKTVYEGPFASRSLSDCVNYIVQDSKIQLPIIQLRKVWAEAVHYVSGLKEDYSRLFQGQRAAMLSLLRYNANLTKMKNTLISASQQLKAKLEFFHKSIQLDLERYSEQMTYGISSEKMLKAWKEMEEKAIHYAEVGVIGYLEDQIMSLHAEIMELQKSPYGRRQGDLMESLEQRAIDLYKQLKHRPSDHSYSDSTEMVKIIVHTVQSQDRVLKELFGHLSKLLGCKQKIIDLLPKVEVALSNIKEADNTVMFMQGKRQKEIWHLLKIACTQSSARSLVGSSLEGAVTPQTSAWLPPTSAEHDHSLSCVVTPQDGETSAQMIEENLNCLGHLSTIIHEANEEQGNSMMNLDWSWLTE

[17] = molecular target: T4, Inhibitor of nuclear factor kappa-B kinase subunit alpha (Homo sapiens); details: at 1 µM
[18] = molecular target: T5, Inhibitor of nuclear factor kappa-B kinase subunit beta (Homo sapiens) (UniProt O14920); details: at 0.1 µM
T5 sequence (whole entry): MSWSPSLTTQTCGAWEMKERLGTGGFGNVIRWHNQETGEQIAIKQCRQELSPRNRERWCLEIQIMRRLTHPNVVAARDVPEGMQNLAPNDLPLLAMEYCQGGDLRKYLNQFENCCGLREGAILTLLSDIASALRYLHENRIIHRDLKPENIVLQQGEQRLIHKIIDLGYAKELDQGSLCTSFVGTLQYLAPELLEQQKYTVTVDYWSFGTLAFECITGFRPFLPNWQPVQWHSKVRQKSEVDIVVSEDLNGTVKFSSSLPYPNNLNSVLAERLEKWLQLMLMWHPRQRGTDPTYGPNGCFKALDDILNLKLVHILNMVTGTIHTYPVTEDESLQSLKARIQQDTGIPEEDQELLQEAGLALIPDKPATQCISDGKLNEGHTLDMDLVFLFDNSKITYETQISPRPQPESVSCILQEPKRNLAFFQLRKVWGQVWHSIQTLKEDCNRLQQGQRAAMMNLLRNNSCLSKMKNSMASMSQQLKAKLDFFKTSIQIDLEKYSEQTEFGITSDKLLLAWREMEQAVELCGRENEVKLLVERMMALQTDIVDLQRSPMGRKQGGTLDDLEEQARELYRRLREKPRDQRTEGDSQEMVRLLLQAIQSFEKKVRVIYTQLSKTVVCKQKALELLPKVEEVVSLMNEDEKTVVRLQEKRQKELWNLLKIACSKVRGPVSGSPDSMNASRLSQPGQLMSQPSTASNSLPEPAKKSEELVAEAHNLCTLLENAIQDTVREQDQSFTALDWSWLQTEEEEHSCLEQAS

[19] = molecular target: T5, Inhibitor of nuclear factor kappa-B kinase subunit beta (Homo sapiens); details: at 1 µM
[20] = molecular target: T6, Inhibitor of nuclear factor kappa-B kinase subunit epsilon (Homo sapiens) (UniProt Q14164); details: at 0.1 µM;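 note: mean inhibition of IKKε reported, from the GSK PKIS dataset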
T6 sequence (whole entry): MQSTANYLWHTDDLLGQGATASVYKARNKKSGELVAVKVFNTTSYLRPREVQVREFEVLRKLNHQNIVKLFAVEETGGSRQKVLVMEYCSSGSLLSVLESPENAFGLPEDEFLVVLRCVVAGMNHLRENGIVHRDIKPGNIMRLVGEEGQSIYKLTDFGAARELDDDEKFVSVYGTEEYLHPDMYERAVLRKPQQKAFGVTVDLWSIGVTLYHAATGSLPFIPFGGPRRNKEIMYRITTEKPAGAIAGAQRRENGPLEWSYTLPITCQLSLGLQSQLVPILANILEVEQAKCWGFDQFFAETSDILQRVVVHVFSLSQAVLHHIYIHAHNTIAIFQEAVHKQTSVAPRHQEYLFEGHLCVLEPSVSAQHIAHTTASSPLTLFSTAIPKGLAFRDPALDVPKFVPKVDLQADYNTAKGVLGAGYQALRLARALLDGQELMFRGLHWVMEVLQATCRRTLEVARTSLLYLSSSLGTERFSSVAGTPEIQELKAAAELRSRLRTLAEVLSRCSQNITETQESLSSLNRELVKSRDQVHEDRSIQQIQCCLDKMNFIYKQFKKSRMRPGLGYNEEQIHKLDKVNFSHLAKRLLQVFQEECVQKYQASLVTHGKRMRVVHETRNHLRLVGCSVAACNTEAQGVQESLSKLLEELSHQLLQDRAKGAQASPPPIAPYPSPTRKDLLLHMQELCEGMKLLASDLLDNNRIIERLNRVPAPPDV

Sequence of Casein kinase II subunit alpha (Homo sapiens) (P68400 whole entry, looked up): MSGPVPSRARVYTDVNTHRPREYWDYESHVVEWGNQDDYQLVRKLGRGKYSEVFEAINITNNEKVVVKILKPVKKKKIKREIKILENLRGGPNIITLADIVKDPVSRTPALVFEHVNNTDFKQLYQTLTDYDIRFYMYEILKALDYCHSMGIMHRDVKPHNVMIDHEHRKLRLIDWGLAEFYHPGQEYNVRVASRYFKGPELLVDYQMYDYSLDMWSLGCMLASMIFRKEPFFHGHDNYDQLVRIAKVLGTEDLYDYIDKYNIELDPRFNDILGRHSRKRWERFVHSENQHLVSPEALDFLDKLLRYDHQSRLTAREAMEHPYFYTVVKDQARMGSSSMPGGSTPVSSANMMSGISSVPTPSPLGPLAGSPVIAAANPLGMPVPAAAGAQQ
Sequence of Phosphatidylinositol 4,5-bisphosphate 3-kinase catalytic subunit alpha isoform (Homo sapiens) (P42336 whole entry, canonical isoform): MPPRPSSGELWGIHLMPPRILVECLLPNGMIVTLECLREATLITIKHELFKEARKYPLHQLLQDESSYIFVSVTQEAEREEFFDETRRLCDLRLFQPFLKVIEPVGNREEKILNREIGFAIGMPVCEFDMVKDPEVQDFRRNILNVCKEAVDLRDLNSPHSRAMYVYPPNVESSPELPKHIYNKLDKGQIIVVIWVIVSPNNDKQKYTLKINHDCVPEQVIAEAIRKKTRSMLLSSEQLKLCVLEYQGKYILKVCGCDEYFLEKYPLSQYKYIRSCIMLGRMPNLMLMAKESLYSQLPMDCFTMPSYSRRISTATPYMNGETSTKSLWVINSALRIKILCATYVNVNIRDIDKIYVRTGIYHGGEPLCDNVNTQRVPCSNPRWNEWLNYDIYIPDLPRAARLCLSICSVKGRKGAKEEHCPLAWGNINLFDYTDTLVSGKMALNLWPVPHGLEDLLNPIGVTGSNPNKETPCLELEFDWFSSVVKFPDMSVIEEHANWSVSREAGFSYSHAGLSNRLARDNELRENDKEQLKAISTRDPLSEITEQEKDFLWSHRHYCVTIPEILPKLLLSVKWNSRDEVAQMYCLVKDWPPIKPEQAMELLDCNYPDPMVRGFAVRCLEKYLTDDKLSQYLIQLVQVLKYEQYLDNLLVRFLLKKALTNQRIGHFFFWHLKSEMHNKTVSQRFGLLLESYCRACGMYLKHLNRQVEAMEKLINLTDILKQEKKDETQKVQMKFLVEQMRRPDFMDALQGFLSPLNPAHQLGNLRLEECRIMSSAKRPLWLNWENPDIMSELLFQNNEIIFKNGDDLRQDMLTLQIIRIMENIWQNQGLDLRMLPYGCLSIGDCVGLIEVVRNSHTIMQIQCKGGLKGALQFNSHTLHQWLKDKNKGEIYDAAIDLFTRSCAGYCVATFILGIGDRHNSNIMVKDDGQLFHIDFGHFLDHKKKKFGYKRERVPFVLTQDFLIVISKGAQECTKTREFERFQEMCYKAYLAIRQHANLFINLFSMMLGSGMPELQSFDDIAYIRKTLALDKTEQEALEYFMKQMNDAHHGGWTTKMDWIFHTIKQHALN
Sequence of SRSF protein kinase 1 (Homo sapiens) (Q96SB4 whole entry, canonical isoform): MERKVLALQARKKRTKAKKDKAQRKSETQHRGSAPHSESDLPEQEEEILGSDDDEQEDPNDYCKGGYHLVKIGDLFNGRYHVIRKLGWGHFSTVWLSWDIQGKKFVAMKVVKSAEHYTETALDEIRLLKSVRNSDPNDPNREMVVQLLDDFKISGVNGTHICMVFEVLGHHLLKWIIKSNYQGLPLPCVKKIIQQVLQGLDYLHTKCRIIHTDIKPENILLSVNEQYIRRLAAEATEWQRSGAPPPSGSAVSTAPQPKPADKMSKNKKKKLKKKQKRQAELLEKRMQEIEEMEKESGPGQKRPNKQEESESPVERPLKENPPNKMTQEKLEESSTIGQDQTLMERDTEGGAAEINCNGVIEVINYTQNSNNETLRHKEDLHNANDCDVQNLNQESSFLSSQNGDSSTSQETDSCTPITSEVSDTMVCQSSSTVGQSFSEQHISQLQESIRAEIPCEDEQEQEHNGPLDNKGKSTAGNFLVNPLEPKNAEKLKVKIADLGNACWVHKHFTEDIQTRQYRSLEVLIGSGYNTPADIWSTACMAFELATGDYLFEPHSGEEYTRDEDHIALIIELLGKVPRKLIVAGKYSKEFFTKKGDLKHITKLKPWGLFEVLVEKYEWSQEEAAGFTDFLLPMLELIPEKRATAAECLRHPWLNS
Sequence of Sphingosine kinase 1 (Homo sapiens) (Q9NYA1 whole entry): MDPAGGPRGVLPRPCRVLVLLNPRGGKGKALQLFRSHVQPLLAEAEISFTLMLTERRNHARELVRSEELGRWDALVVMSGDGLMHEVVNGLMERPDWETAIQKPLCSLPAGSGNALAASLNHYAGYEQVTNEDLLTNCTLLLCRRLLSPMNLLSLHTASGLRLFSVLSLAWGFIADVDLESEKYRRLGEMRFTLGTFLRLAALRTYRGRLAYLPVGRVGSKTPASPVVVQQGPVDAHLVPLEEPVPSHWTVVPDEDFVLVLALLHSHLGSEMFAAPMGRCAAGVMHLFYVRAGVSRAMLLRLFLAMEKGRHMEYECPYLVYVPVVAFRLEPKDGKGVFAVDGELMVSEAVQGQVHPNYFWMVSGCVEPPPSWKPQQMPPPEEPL
Sequence of Phosphatidylinositol 4-kinase beta (Homo sapiens) (Q9UBF8 2-816 limits assumed): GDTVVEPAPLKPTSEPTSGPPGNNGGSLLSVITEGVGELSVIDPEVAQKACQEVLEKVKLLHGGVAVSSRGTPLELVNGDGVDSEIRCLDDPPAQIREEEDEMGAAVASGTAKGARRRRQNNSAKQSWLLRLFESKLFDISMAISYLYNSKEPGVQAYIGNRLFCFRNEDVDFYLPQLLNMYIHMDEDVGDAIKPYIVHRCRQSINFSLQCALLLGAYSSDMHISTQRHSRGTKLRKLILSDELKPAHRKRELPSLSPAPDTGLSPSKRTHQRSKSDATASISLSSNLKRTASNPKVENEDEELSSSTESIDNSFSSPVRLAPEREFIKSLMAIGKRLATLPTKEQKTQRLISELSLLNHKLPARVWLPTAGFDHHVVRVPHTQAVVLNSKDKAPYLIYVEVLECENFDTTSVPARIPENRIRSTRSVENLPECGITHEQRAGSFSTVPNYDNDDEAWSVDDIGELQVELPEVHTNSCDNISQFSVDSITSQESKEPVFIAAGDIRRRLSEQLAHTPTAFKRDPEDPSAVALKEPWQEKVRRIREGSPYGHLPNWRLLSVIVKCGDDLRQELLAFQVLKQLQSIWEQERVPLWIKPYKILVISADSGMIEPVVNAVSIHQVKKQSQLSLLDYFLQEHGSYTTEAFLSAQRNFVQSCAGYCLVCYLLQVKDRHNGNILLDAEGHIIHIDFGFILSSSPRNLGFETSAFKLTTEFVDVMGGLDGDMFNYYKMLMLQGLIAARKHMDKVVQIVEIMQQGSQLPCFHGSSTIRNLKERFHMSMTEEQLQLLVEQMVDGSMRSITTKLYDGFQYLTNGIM

| Structure (SMILES) | inhibition [1] [%] | inhibition [2] [%] | inhibition [3] [%] | inhibition [4] [%] | inhibition [5] [%] | inhibition [6] [%] | inhibition [7] [%] | inhibition [8] [%] | inhibition [9] [%] | inhibition [10] [%] | inhibition [11] [%] | inhibition [12] [%] | inhibition [13] [%] | inhibition [14] [%] | inhibition [15] [%] | inhibition [16] [%] | inhibition [17] [%] | inhibition [18] [%] | inhibition [19] [%] | inhibition [20] [%] |
| --- | --- | --- | --- | --- | --- | --- | --- | --- | --- | --- | --- | --- | --- | --- | --- | --- | --- | --- | --- | --- |
| CCn1c(-c2nonc2N)nc2c(C#CCN)ncc(OCCCN)c21 | -2.79 | 2.33 | 7.14 | -0.54 | -3.54 | -2.56 | -5.7 | 1.34 | -2.08 | 0.33 | -2.44 | 0.6 | -1.33 | -1.18 | 10.1 | -6.76 | -0.57 | -4.65 | 0.63 | 0.53 |
| COc1cccc(-n2ncc3c(N/N=C/c4ccncc4)ncnc32)c1 | 14.1 | -1.14 | 4.65 | 3.22 | 7.14 | 2.66 | 10 | -3.14 | 1.7 | -0.71 | -2.79 | -0.91 | -0.32 | 18.2 | 59.7 | 1.55 | 1.71 | 4.82 | 4.07 | 5.23 |
| COc1cc(C=NNc2ncnc3c2cnn3Cc2ccccc2)ccc1O | -3.29 | 1.24 | 0.29 | -4.02 | -1.81 | 3.47 | 6.81 | -1.09 | 2.84 | 3.3 | -3.17 | 2.14 | 0.11 | -0.94 | 13.8 | -2.85 | -2.41 | -2.63 | -2.75 | -4.31 |
| COc1cccc(COc2cc(-n3cnc4ccccc43)sc2C(N)=O)c1 | -0.04 | -3.25 | -2.74 | 0.82 | 1.56 | 1.62 | 3.63 | 1.38 | -0.71 | 2.22 | -1.55 | -0.24 | -0.85 | 11.6 | -0.53 | 9.44 | 7.88 | -0.21 | -0.64 | -2.28 |
